Data as given in PubChem BioAssay AID1490 (National Center for Advancing Translational Sciences (NCATS), 2009).
About 11,000 (3.5%) of roughly 310,000 compounds were called active. Roughly 4% stayed inconclusive and do not appear here. Calls come from the whole dose curve; as a rule, active = well fitted inhibition curve with a large enough effect; inconclusive = small, poorly fitted or top-dose-only effect, or another doubt; inactive = no such curve, though single readings can be large or run the other way. The list comes from a sample in which actives are over-represented; it also holds similar structures and randomly drawn compounds.

Target: 4'-phosphopantetheinyl transferase ffp (Bacillus subtilis) (UniProt Q9F4F7)
Test: qHTS Assay for Inhibitors of Bacillus subtilis Sfp phosphopantetheinyl transferase (PPTase);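 note: the enzyme is Sfp with the accession as filed and its product quenches rhodamine fluorescence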;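 for largest response in the series, negative = inhibition: 0% = enzyme reaction without inhibitor and -100% = no enzyme wells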
Settings: Biochemical Sfp PPTase activity
Procedure, shortened: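 Fluorescence-quenching assay with 15 nM Sfp, 5 uM rhodamine-CoA and 12.5 uM BHQ-2-labelled ybbR peptide in pH 7.6 Hepes/MgCl2 buffer. Enzyme was pre-incubated with compound for 15 min at room temperature. Rate was taken from the 30-min fluorescence change (525/598 nm).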
Potency is the fitted concentration of half-maximal effect.

Which largest response in the series, negative = inhibition does the source give for `COc1cccc(NC(=O)C(=O)c2cn(CC(=O)N3CCOCC3)c3ccccc23)c1` here?
Its largest response in the series, negative = inhibition is 11.1% (inactive).

How did the Potency turn out when `COC(=O)c1cccc(-n2[nH]nnc2=S)c1` was run?
The Potency was 15.8 µM (active).

How did the largest response in the series, negative = inhibition turn out when `O=C(CCC1CCCN(C(=O)c2ccc(F)c(F)c2)C1)N1CCN(c2ccccn2)CC1` (centres undefined) was run?
Its largest response in the series, negative = inhibition is 7.09% (inactive).

How did the largest response in the series, negative = inhibition turn out when `CCc1ccnc(NC(=O)Nc2ccc(OCc3ccccc3)cc2)c1` was run?
The largest response in the series, negative = inhibition was -0.979% (inactive).

For `Cc1cc(N2CCN(S(=O)(=O)c3ccc(C)c(C)c3)CC2)c2ccccc2n1`, which largest response in the series, negative = inhibition is on record?
Its largest response in the series, negative = inhibition is -20.8% (inactive).

With `CNC(=O)c1sc(NCc2ccccc2OC)nc1C` as the compound, how does the largest response in the series, negative = inhibition read?
The largest response in the series, negative = inhibition was -19.7% (inactive).

Which largest response in the series, negative = inhibition does the source give for `CCOc1ccc(N/C=C/C(=O)c2cc(OC)c(OC)c(OC)c2)cc1` here?
The largest response in the series, negative = inhibition was -7.21% (inactive).

How did the largest response in the series, negative = inhibition turn out when `CCOc1ccccc1Nc1ccc2nonc2c1[N+](=O)[O-]` was run?
The largest response in the series, negative = inhibition was 1.09% (inactive).

With `COC(=O)CNC(=O)c1cc(-c2ccncc2)nc2ccccc12` as the compound, how does the largest response in the series, negative = inhibition read?
Its largest response in the series, negative = inhibition is 8.93% (inactive).

`CC/C=C/C(=O)N1CC2(CC(c3cccc(NC(=O)CC)c3)=NO2)C[C@H]1C(N)=O` (some centres undefined) was tested. Which largest response in the series, negative = inhibition did it give?
The largest response in the series, negative = inhibition was -8.44% (inactive).

`Cc1ccc(CNC(=O)C2(C(F)(F)F)C/C(=C\CCO)CCCO2)o1` (centres undefined) was tested. Which Potency did it give?
Its Potency is 50.1 µM (active).

How did the largest response in the series, negative = inhibition turn out when `O=C1[C@H]2[C@H]3[C@H](O)[C@H](O)C/C(=N/OCc4ccccc4)[C@H]3CC[C@@H]2C(=O)N1Cc1ccccc1` was run?
The largest response in the series, negative = inhibition was -7.38% (inactive).

`NCCCC[C@@H]1NC(=O)[C@H](CCC(=O)O)NC(=O)c2cc([N+](=O)[O-])cc(I)c2NCC[C@@H](C(N)=O)NC1=O` was tested. Which Potency did it give?
The Potency was 31.6 µM (active).

`CC(=O)N1CCc2c(sc(NC(=O)CCS(=O)(=O)c3ccccc3)c2C#N)C1` was tested. Which largest response in the series, negative = inhibition did it give?
The largest response in the series, negative = inhibition was -1.97% (inactive).

For `Cc1ccc2nc(-c3ccc(Br)cc3)cn2c1`, which largest response in the series, negative = inhibition is on record?
Its largest response in the series, negative = inhibition is 17% (inactive).

`COC(=O)/C(=C\Nc1ccccc1)NC(=O)c1ccc(Cl)cc1Cl` was tested. Which Potency did it give?
Its Potency is 79.4 µM (active).

`CC(CCc1ccccc1)NC(=O)c1cnc(Cl)c(Cl)c1` (centres undefined) was tested. Which largest response in the series, negative = inhibition did it give?
Its largest response in the series, negative = inhibition is 8.93% (inactive).

For `CCN(CC)CCCNC(=O)COc1ccc2oc3c(c2c1)CCCC3`, which largest response in the series, negative = inhibition is on record?
The largest response in the series, negative = inhibition was 3.63% (inactive).

Which largest response in the series, negative = inhibition does the source give for `COc1ccc(N(C(=O)c2cccnc2)S(=O)(=O)c2ccc3c(c2)n(C)c(=O)n3C)cc1` here?
Its largest response in the series, negative = inhibition is 20.5% (inactive).

`N#Cc1ccccc1NC(=O)c1ccc2c(c1)OCO2` was tested. Which largest response in the series, negative = inhibition did it give?
Its largest response in the series, negative = inhibition is 20.2% (inactive).

For `Cc1ccc(S(=O)(=O)N/N=C\c2cc3c(cc2[N+](=O)[O-])OCO3)cc1`, which largest response in the series, negative = inhibition is on record?
The largest response in the series, negative = inhibition was -17.6% (inactive).

With `Cc1ccc(C(C)(C)C)c(OCCCCN2CCCC2)c1` as the compound, how does the largest response in the series, negative = inhibition read?
The largest response in the series, negative = inhibition was -28.7% (inactive).

For `COc1ccc(OC)c(-n2c(-c3ccn[nH]3)n[nH]c2=S)c1`, which largest response in the series, negative = inhibition is on record?
Its largest response in the series, negative = inhibition is -5.99% (inactive).

Which largest response in the series, negative = inhibition does the source give for `CCC(C)[C@H](NC(=O)N1c2ccccc2NC(=O)[C@@H]1C(C)C)C(=O)N[C@@H](Cc1ccccc1)C(=O)O` (some centres undefined) here?
Its largest response in the series, negative = inhibition is 13.4% (inactive).

`O=c1nc(N/N=C/c2ccco2)cn[nH]1` was tested. Which Potency did it give?
The Potency was 31.6 µM (active).

How did the largest response in the series, negative = inhibition turn out when `CC1CCC(NS(=O)(=O)c2ccc3c(c2)n(C)c(=O)c(=O)n3C)CC1` (centres undefined) was run?
Its largest response in the series, negative = inhibition is 8.22% (inactive).

For `CCCc1nnc(NC(=O)CN2C(=O)c3ccccc3S2(=O)=O)s1`, which Potency is on record?
Its Potency is 22.4 µM (active).

`CN(C(=O)COC(=O)c1cc(-c2ccco2)nc2ccccc12)C1CCS(=O)(=O)C1` (centres undefined) was tested. Which Potency did it give?
Its Potency is 28.2 µM (active).

How did the largest response in the series, negative = inhibition turn out when `O=C(O)C1CC=CC2CCN(C3CCCCC3)C(=O)C21` (centres undefined) was run?
The largest response in the series, negative = inhibition was 40% (inactive).

Which largest response in the series, negative = inhibition does the source give for `CCN(CC)c1ccc2cc(C(N)=O)/c(=N\NC(=O)c3ccncc3)oc2c1` here?
Its largest response in the series, negative = inhibition is -4.99% (inactive).

With `Nc1cc(N2CCCCCC2)c2nonc2c1[N+](=O)[O-]` as the compound, how does the largest response in the series, negative = inhibition read?
Its largest response in the series, negative = inhibition is 12.7% (inactive).

For `Cc1ccc(C(=O)NNc2ncnc3ccccc23)cc1`, which Potency is on record?
Its Potency is 70.8 µM (active).

Which largest response in the series, negative = inhibition does the source give for `CNc1ccc(NC(C)=O)cc1[N+](=O)[O-]` here?
Its largest response in the series, negative = inhibition is 18.8% (inactive).

For `O=C(O)c1cc2c(cc1NC(=O)c1c(F)cccc1Cl)OCCCO2`, which largest response in the series, negative = inhibition is on record?
Its largest response in the series, negative = inhibition is 14.9% (inactive).

For `O=C(COC(=O)c1cccs1)Nc1ccccc1Cl`, which largest response in the series, negative = inhibition is on record?
The largest response in the series, negative = inhibition was 3.72% (inactive).

With `CCOc1ccc(-n2c(N)c(C(=O)NCC3CCCO3)sc2=S)cc1` (centres undefined) as the compound, how does the Potency read?
The Potency was 50.1 µM (active).

Which largest response in the series, negative = inhibition does the source give for `COc1cc(NS(=O)(=O)c2ccc(NC(=S)NC(=O)c3ccc(Br)cc3)cc2)ncn1` here?
The largest response in the series, negative = inhibition was 1.72% (inactive).

Which largest response in the series, negative = inhibition does the source give for `NS(=O)(=O)c1ccc(CCNC(=O)c2nc(CS(=O)(=O)c3ccc(Cl)cc3)no2)cc1` here?
The largest response in the series, negative = inhibition was 13.4% (inactive).

With `Cc1noc(C)c1CCC(=O)N1CCCC(CO)(Cc2ccccc2)C1` (centres undefined) as the compound, how does the largest response in the series, negative = inhibition read?
The largest response in the series, negative = inhibition was -6.98% (inactive).

For `CN(C)CCCN(C(=O)c1ccc(S(=O)(=O)N2CCCCCC2)cc1)c1nc2ccc(Br)cc2s1`, which Potency is on record?
Its Potency is 50.1 µM (active).

`O=C(CNC(=O)C(c1ccccc1)c1ccccc1)N/N=C\c1ccc2c(c1)OCO2` was tested. Which largest response in the series, negative = inhibition did it give?
The largest response in the series, negative = inhibition was -10.2% (inactive).

For `Cc1cc(C)nc(N/N=C/c2ccncc2)n1`, which largest response in the series, negative = inhibition is on record?
The largest response in the series, negative = inhibition was -9.4% (inactive).

For `COC(=O)c1c(C)[nH]c(C)c1-c1ccc([N+](=O)[O-])cc1`, which largest response in the series, negative = inhibition is on record?
Its largest response in the series, negative = inhibition is 9.93% (inactive).

How did the largest response in the series, negative = inhibition turn out when `CC(=O)Nc1c2c(nn1-c1ccc(C)cc1C)CS(=O)C2` (centres undefined) was run?
The largest response in the series, negative = inhibition was 9.45% (inactive).

Which largest response in the series, negative = inhibition does the source give for `Cn1c(=O)c2sccc2n(Cc2ccc(Br)cc2)c1=O` here?
Its largest response in the series, negative = inhibition is 5.6% (inactive).

Which largest response in the series, negative = inhibition does the source give for `O=C(Nc1ccc(O)cc1)c1ccccc1O` here?
The largest response in the series, negative = inhibition was -1.36% (inactive).

Which largest response in the series, negative = inhibition does the source give for `O=C(Nc1nnc(S(=O)(=O)N2CCOCC2)s1)c1cccc(Br)c1` here?
The largest response in the series, negative = inhibition was 19.1% (inactive).

How did the Potency turn out when `O=C1CSC(=S)N1/N=C/c1ccc(O)c([N+](=O)[O-])c1` was run?
Its Potency is 39.8 µM (active).

For `CC1CCN(S(=O)(=O)c2ccc3c(ccn3CC(=O)O)c2)CC1`, which largest response in the series, negative = inhibition is on record?
Its largest response in the series, negative = inhibition is 13.3% (inactive).

Which largest response in the series, negative = inhibition does the source give for `CC1=C(C(=O)Nc2ccccc2)C(c2ccco2)C(C#N)=C(SCC(N)=O)N1` (centres undefined) here?
Its largest response in the series, negative = inhibition is -0.0015% (inactive).

How did the largest response in the series, negative = inhibition turn out when `CCCOC1CCCN(C(=O)c2cc(COc3cncc(Cl)c3)on2)C1` (centres undefined) was run?
Its largest response in the series, negative = inhibition is -1.29% (inactive).

Which largest response in the series, negative = inhibition does the source give for `COc1ccc(S(=O)(=O)NCCc2cc3ccc(C)c(C)c3[nH]c2=O)cc1` here?
The largest response in the series, negative = inhibition was 8.17% (inactive).

For `S=C(NCc1ccco1)NCc1ccccc1Cl`, which largest response in the series, negative = inhibition is on record?
The largest response in the series, negative = inhibition was 8.59% (inactive).

`COC(=O)c1ccc(COC(=O)c2cnc(Cl)c(Cl)c2)cc1` was tested. Which largest response in the series, negative = inhibition did it give?
The largest response in the series, negative = inhibition was -10.6% (inactive).

`CCCCN=C1C([N+](=O)[O-])=CC=C2C1=NC1(CCCCC1)N2O` was tested. Which Potency did it give?
Its Potency is 28.2 µM (active).

How did the largest response in the series, negative = inhibition turn out when `CC(C)=CCCC(C)CN1CCC(n2nccc2NC(=O)c2ccccc2)CC1` (centres undefined) was run?
The largest response in the series, negative = inhibition was 9.72% (inactive).

For `O=C(Nc1cccc(-c2cccc(Cl)c2)c1)C1CCN(C2CCC2)CC1`, which largest response in the series, negative = inhibition is on record?
Its largest response in the series, negative = inhibition is -24.2% (inactive).

Which largest response in the series, negative = inhibition does the source give for `CC1CC(C)CN(C(=O)CCNC(=O)Cn2cnc3ccccc3c2=O)C1` (centres undefined) here?
Its largest response in the series, negative = inhibition is -7.35% (inactive).

Which largest response in the series, negative = inhibition does the source give for `COc1ccc(C(=O)Nc2c(N)nc(SCC(=O)Nc3ccc(C(C)=O)cc3)[nH]c2=O)cc1` here?
Its largest response in the series, negative = inhibition is -14.5% (inactive).
